WRN helicase inh: inhibitors of human WRN helicase; Potency, µM (highest dose often 114 µM), inactives show at the top dose activity change, negative = inhibition, actives largely listed as inhibitors; AID 651768; hit rate 0.46% among 360,000; WRN helicase unwinding, fluorescent forked duplex, kinetic; also: potency is read from the fitted curve at half-maximal effect; nearly all actives have a fitted effect of over 55% in size
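Fluorescence dequenching readout, ex 525 nm/em 598 nm, kinetic mode: forked duplex DNA (100 nM final) with adjacent fluorophore and quencher unwound by WRN (20 nM final) with 2 mM ATP. Compound preincubation 15 min, room temperature.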
PI5P4K alpha inh: inhibitors of human PI5P4K alpha. PI5P4Kalpha enzyme, ADP-Glo luminescence, 60 min; stronger effect = lower value. max response, %. hit rate 1.2% among 330,000; active = max response of -50% or lower; inconclusive = between -30% and -50%; inactive = -30% or higher; also: value at the top dose of about 77 µM
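qHTS, 1536-well: enzyme/substrate mix, compound by pin tool, 5 microM ATP final; RT 60 min; ADP-Glo reagents 1 (45 min) then 2 (30 min); luminescence.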
USP2a inh: inhibitors of human ubiquitin-specific protease USP2a; AID 463254; Potency, µM (titrated, usually from 38.3 µM), for the others: at the top dose activity change, negative = inhibition, most hits filed as inhibitors; USP2 core, Ub-CHOP2 coupled fluorogenic reporter, 485/531; O75604; hit rate 0.01% among 330,000;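 also: potency is read from the fitted curve at half-maximal effect; plate controls were DMSO wells for no effect and full inhibition by NEM control for full effect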
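Cell-free coupled assay: 10nM USP2 core preincubated 30min RT with compound in Tris-HCl pH 8.0/CaCl2/CHAPS buffer, then 25nM Ub-CHOP2 and 25nM reporter substrate; fluorescence (Ex 485/Em 531) read after 60min RT, normalized to NEM inhibition, concentration-response curves fitted.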
PLK1 PBD inh: inhibitors of human PLK1 polo-box domain binding | P53350 | Plk1 PBD binding of FITC phosphopeptide, fluorescence polarization | Potency, µM, without a hit: max response, negative = inhibition, hits mostly inhibitors | hit rate 2.8% among 360,000 | AID 720504; also: potency is read from the fitted curve at half-maximal effect; series mostly up to about 57 µM; nearly all actives have a fitted effect of over 65% in size
USP1-UAF1 inh: inhibitors of human USP1/UAF1 deubiquitinase | recombinant USP1/UAF1, Ub-Rhodamine cleavage fluorescence | Potency, µM (top dose mostly 57.1 µM), for the others: at the highest dose activity change, negative = inhibition, hits mostly inhibitors | hit rate 0.23% among 390,000; also: potency is read from the fitted curve at half-maximal effect; nearly all actives have a fitted effect of over 60% in size
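1 nM enzyme complex + cpd, 15 min RT; start with Ub-Rho 150nM final; kinetic fluorescence ex 480/em 540, 6 reads q60 s. Buffer 50mM HEPES pH 7.8, 0.5mM EDTA, 0.1 mg/ml BSA, 1mM TCEP, 0.01% Tween-20.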
TbPYK confirm: Trypanosoma brucei pyruvate kinase inhibition, cherry-pick confirmation | hit rate 67% among 890 | AID 720569 | Potency, µM (series often up to 76.9 µM), for the others: top-dose activity change, negative = inhibition, hits mostly inhibitors | shares compounds with PLK1 PBD inh | recombinant TbPYK, Kinase-Glo ATP luminescence; also: potency is read from the fitted curve at half-maximal effect; nearly all actives have a fitted effect of over 70% in size
TbPYK ADP-Glo: orthogonal confirmation of Trypanosoma brucei pyruvate kinase inhibitors | shares compounds with PLK1 PBD inh | recombinant TbPYK, ADP-Glo luminescence, 60 min | Potency, µM (top dose mostly 76.9 µM), for inactives: at the top dose activity change, negative = inhibition, usual class: inhibitors | hit rate 62% among 890; also: potency is read from the fitted curve at half-maximal effect; nearly all actives have a fitted effect of over 75% in size
* hit, by the source's call; ? = inconclusive; . = no result shown; [ ] = dose if it differs, or a comment. This is a sample that favours compounds with a hit; in the whole collection about 3.3% have one here. Unless noted, calls follow the shape of the dose curve; as a rule, active = well fitted curve in the direction sought with a large enough effect; inconclusive = small, poorly fitted or top-dose-only effect, or another doubt; inactive = no such curve, though single readings can be large; an effect the other way counts as inactive or inconclusive. Unless noted, % is scaled to controls: 0 for no effect and ±100 for the full control effect.

SMILES | WRN helicase inh | PI5P4K alpha inh | USP2a inh | PLK1 PBD inh | USP1-UAF1 inh | TbPYK confirm | TbPYK ADP-Glo
Cc1cccc2cc3c(nc12)SC(=NCC1CCCO1)N(Cc1ccco1)C3 (stereo unspecified) | ? | -55* | -10% | 24µM* | -13% | ? | 32µM*
COc1ccc(NS(=O)(=O)c2ccc(NC(=O)c3ccc(Br)cc3)cc2)nn1 | -2% | -1 | 3% | -5% | -15% | . | .
Cc1ccccc1NC(=O)Cn1nc(-c2ccc(F)cc2)c2cnc3ccccc3c21 | . | . | . | . | -28% | . | .
CC1=CC(=O)C(Sc2ccc(C)cc2)=CC1=O | 4% | -71* | . | 0.84µM* | ? | 1.3µM* | 2.5µM*
CCOc1ccccc1NC(=O)CSc1nnc(CC)c(CC)n1 | . | . | . | . | 3% | . | .
C=C1C(=O)C23CCC4C(C)(C(=O)OC)CCCC4(C)C2CCC1(O)C3 (stereo unspecified) | ? | -7 | . | ? | -6% | 10µM* | 14µM*
CCN(CC)C(=O)c1sc2nc(N3CCOCC3)c3c(c2c1N)CCCC3 | -9% | . | 0% | ? | -23% | 7.9µM* | 4.5µM*
Cc1ccc(/C=C/C(=O)NC2CCCCCCC2)o1 | -35% | -55* | 0% | 24µM* | 5% | ? | ?
Cn1cccc1/C=C1\SC(=S)N(NC(=O)c2ccccc2O)C1=O | ? | -13 | 8% | 26% | -21% | . | .
CCOc1ccc(NS(=O)(=O)c2ccc3[nH]c4c(c3c2)CCCCC4)cc1 | . | . | . | . | -3% | . | .
O=C1c2sc3nc4ccccc4n3c2C(=O)N1c1ccccc1Cl | -19% | -1 | 0% | 12µM* | -14% | 6.3µM* | 16µM*
c1cncc(CNc2ncnc3ccc(-c4ccco4)cc23)c1 | . | . | -4% | . | . | . | .
COc1cc(N2C(=O)C=CC2=O)c(OC)cc1Cl | 1% | -25 | -1% | 3µM* | -15% | 4.5µM* | 7.1µM*
Cc1ccc(NC(=O)COC(=O)c2cc(=O)c3ccccc3o2)cc1F | 5% | 3 | 2% | -13% | 1% | . | .
Oc1cc2c(cc1O)[C@H]1c3ccc(O)c(O)c3OC[C@@]1(O)C2 | 45µM* | ? | -1% | 7.5µM* | -24% | 1.3µM* | ?
CCCCOc1ccc(/C=C/C(=O)OCC(=O)NC(=O)NCC(C)C)cc1OCC | 4% | 3 | 4% | -11% | -12% | 4% | -2%
Cc1cc2c(cc1S(=O)(=O)Nc1cccc(Cl)c1C)OCCN2C | . | . | . | . | -24% | . | .
CCc1ccc(O)c(N=Cc2ccccc2O)c1 | -3% | . | 2% | 0% | -23% | . | .
Cc1ccc(O)c(C(=O)c2cc(C#N)c(=O)n(-c3c(C)n(C)n(-c4ccccc4)c3=O)c2)c1 | -16% | . | 9% | -6% | -10% | . | .
CCOC(=O)C1CCN(C(=O)Cn2nc(CC)n3c(cc4occc43)c2=O)CC1 | . | . | . | . | -10% | . | .
O=C1N=c2ccccc2=C1c1c(O)n(-c2cccc(F)c2)[nH]c1=O | ? | ? | 5% | 5.3µM* | 2% | 3.5µM* | 7.9µM*
CCOC(=O)Cn1c(=O)c2c(nc(Br)n2Cc2ccccc2Cl)n(C)c1=O | -9% | 1 | -1% | -1% | -3% | . | .
CC1=C(C(=O)OCC2CCCCC2)C(c2ccc(Cl)cc2)CC(=O)N1 (stereo unspecified) | . | . | . | . | -20% | . | .
CCC(=O)NC1=C(Cl)C(=O)C(NC(=O)CC)=C(Cl)C1=O | ? | -81* | -1% | 1.7µM* | 32µM* | 0.25µM* | 0.4µM*
Cc1ccc(CCNC(=O)c2c(C)oc3ncn(CC(C)C)c(=O)c23)cc1 | . | . | . | . | 3% | . | .
SMILES | WRN helicase inh | PI5P4K alpha inh | USP2a inh | PLK1 PBD inh | USP1-UAF1 inh | TbPYK confirm | TbPYK ADP-Glo
Oc1ccc2c(c1)OCC1(O)Cc3cc(O)c(O)cc3C21 (stereo unspecified) | 8.9µM* | -88* | . | ? | -12% | 2.2µM* | 3.2µM*
CC(=O)C1=C(OC(=O)C(C)C)c2ccccc2S(=O)(=O)N1Cc1ccccc1 | . | . | . | . | -6% | . | .
COc1ccc(CCNC(=O)C(=O)NCC(c2cccs2)S(=O)(=O)c2ccccc2)cc1 (stereo unspecified) | . | . | . | . | 0% | . | .
CC(=O)OC(C(=O)Nc1nccs1)c1ccccc1 (stereo unspecified) | -8% | 4 | 3% | 7% | -13% | . | .
CCOC(=O)c1cc(-c2ccc(F)cc2)n(CCC(=O)Nc2cc(OC)cc(OC)c2)c1C | . | . | . | . | 6% | . | .
CCOc1ccc(C(=S)N2CCN(C)CC2)cc1 | -24%[57.1 µM] | -12 | 9% | 13µM* | -6% | 13µM* | 4.5µM*
O=C(NCCc1ccc(O)c(O)c1)C1COc2ccccc2O1 (stereo unspecified) | -9% | 3 | 0% | -9% | -11% | 18µM* | 18µM*
Fc1cc2nccnc2cc1N1CCSCC1 | -3% | . | 2% | -5% | -13% | . | .
Oc1ccc(N2CCN(c3nc(-c4cccs4)nc4ccccc34)CC2)cc1 | -15% | 2 | -8% | 0% | -14% | ? | 35µM*
CCOC1=CC2=C(C(=O)C(Cl)=CC2=O)[C@@H]2CN(S(=O)(=O)c3ccc(C)cc3)[C@@H](c3ccccc3)[C@H]12 | -21% | -107* | . | 6.7µM* | . | 1.4µM* | 2µM*
